The record followed here is PubChem BioAssay (NCATS).

Results filed as inconclusive are left out. Entries that show only a call come without a potency. Values without a mark were called inactive. Activity calls are given as the source filed them. Calls follow the shape of the dose curve; as a rule, active = well fitted inhibition curve with a large enough effect; inconclusive = small, poorly fitted or top-dose-only effect; inactive = no such curve, though single readings can be large or run the other way. Where a SMILES comes first, the peptide text is derived from it.

The assay deals with Zika virus NS2B-NS3 protease (linked construct). Put plainly: Primary screen NINDS Rhodamine qHTS for Zika virus inhibitors (AID 1347160). Also: nearly all actives have a fitted effect of over 55% in size. As to conditions: purified NS2B-NS3 protease, Rhodamine110 substrate fluorescence; series mostly up to 57.1 µM. The source says:
Avindra Nath, Ph.D., National Institute of Neurological Disorders and Stroke (NINDS), Bethesda, MD
Radhakrishnan Padmanabhan, Ph.D., Georgetown University (GU), Washington D.C.
Zika Virus causes congenital defects, including microcephaly and is associated with Guillain-Barre syndrome, eningoencephalitis and myelitis in infected adult. […] Using a target-based approach, we hope to establish a screening paradigm to uncover novel, cell-active NS2B-NS3 protease (Zika Virus) specific inhibitors from NCATS' collection of small molecules using qHTS.
Four assay panel was created to identify potential Zika Virus inhibitors. Namely, (1) GU unlinked NS2B-NS3 AMC tagged protease qHTS, (2) GU unlinked NS2B-NS3 Rhodamine tagged protease qHTS, (3) NINDS linked NS2B-NS3 AMC tagged protease qHTS, (4) NINDS linked NS2B-NS3 Rhodamine tagged protease qHTS. Active compounds were re-acquired and re-screened to confirm inhibition. Inhibitors were further screened against various confirmatory and counterscreens in dose response format.
Early Translation Branch (ETB)
National Center for Advancing Translational Sciences (NCATS), Rockville, MD
National Institute of Health (NIH), Bethesda, Maryland
For the linked assay, Nath lab (NINDS) provided the purified linked NS2B-NS3 protease which is consists of hydrophilic domain of NS2B linked to the NS3 protease domain by a flexible (-[…]-) linker. Control compound aprotinin is obtained from Thermo Scientific (#78432; Waltham, Massachusetts). Rhodamine110 substrate ([N-Cbz]-Nle-Lys-Arg-Arg-Rhod110-Arg-Arg-Lys-Nle-[N-Cbz]) was purchased from either Genscript or Bachem.
1536-well Protease (Rhodamine110 Substrate) Assay:
Briefly, 3 microL of enzyme (25 nM final concentration), in assay buffer (10 mM Tris-HCl pH 8.0 with 0.01% Tween 20) were dispensed into a 1,536-well solid-bottom black plate (Greiner Bio One, Monroe, NC). Twenty-three nL of compounds (final concentration range 7.28 nM to 114 microM) or control Aprotinin (final concentration range 3.47 nM to 114 microM) were transferred via Wako Pin-tool (Wako Automation, Richmond, VA). Samples were incubated (room temperature, protected from light) for 15 minutes followed by a 1 microL Rhodamine110 substrate addition (1.5 microM final concentration). Plates were then immediately read on a ViewLux High-throughput CCD imager (PerkinElmer, Waltham, MA) equipped with FITC fluorescence optics (480(20) nm excitation, 540(25) nm emission), then incubated (room temperature, protected from light) for 15 minutes (~15% conversion). The change in fluorescence intensity over the 15-minute reaction period was normalized against no-inhibitor and no-enzyme controls and the resulting percent inhibition data were fitted to a 4-parameter Hill equation. Aprotinin was used as intraplate control.
For `Cc1onc(-c2ccccc2)c1C(=O)N[C@@H]1C(=O)N2[C@@H]1SC(C)(C)[C@@H]2C(=O)O`, the Potency entry was “inactive”.
Turning to `O=C(c1ccc(F)cc1)C1CCN(CCn2c(=O)nc3n(c2=O)CCCC3)CC1`, the Potency entry was “inactive”.
`COc1ccc(C)c2sc(NC(=O)c3ccncc3)nc12`: the Potency result is “inactive”.
As for `CC(C)(O)CNc1nc(Nc2ccnc(C(F)(F)F)c2)nc(-c2cccc(C(F)(F)F)n2)n1`, the Potency entry was “inactive”.
As for `C[C@@H](O)[C@H](N)C(=O)N1CCC[C@H]1C(=O)N1CCC[C@H]1C(=O)N[C@H](C(N)=O)[C@@H](C)O` (H-TPPT-NH2), the activity change, negative = inhibition was 20.4% [at 10.7 µM].
On to `O=C(O)C[C@H](O)C[C@H](O)/C=C/c1c(C2CC2)nc2ccccc2c1-c1ccc(F)cc1`, for which the Potency entry is “inactive”.
As to `C/C=C(\C)C(=O)OC[C@H]1O[C@H](O[C@H]2O[C@H](CO)[C@@H](OC(=O)/C(C)=C/C)[C@H](O)[C@H]2O[C@@H]2O[C@H](CO)[C@@H](O)[C@H](O)[C@H]2O)[C@H](O[C@@H]2O[C@H](CO)[C@@H](O)[C@H](O)[C@H]2O)[C@@H](O)[C@@H]1O`, the Potency entry is “inactive”.
As for `C[C@@H]1O[C@@H](O[C@H]2[C@H](OC(=O)[C@]34CCC(C)(C)C[C@H]3C3=CCC5[C@@]6(C)C[C@H](O)[C@H](O[C@@H]7O[C@H](CO[C@@H]8OC[C@H](O)[C@H](O)[C@H]8O)[C@@H](O)[C@H](O)[C@H]7O)C(C)(C)C6CC[C@@]5(C)[C@]3(C)C[C@H]4O)OC[C@@H](O)[C@@H]2O)[C@H](O)[C@H](O[C@@H]2OC[C@](O)(CO)[C@H]2O)[C@H]1O[C@@H]1OC[C@H](O)[C@H](O[C@@H]2OC[C@@H](O)[C@H](O)[C@H]2O)[C@H]1O` (stereo not given in full), the activity change, negative = inhibition was 22.5% [at 10.7 µM].
With `CC[C@@H](c1ccc(F)c(F)c1)n1c(C(=O)OC)c(-c2ccno2)[nH]c1=S`, the Potency entry is “inactive”.
Consider `OCc1ccccc1O[C@@H]1O[C@H](CO)[C@@H](O)[C@H](O)[C@H]1O`, for which the Potency result is “inactive”.
As for `COc1cc(/C=C/C(=O)O[C@H]2[C@H](O)[C@@H](CO)O[C@@]2(CO)O[C@H]2O[C@H](COC(=O)c3ccc(O)cc3)[C@@H](O)[C@H](O)[C@H]2O)cc(OC)c1OC`, the Potency entry is “inactive”.
Same read-out and setting: the same measure for `NS(=O)(=O)OC[C@@H]1C[C@@H](n2ccc3c(N[C@H]4CCc5ccccc54)ncnc32)C[C@@H]1O`: “inactive”; for `C=C(C)C(C)C1OC23CC4(CO2)C(CCC2C5(C)CCC(OC6OCC(O)C(OC7OC(CO)C(O)C(OC8OCC(O)C(O)C8O)C7O)C6OC6OC(CO)C(O)C6O)C(C)(C)C5CCC24C)C3C(C)(O)C1OC(C)=O` (stereo not given): “inactive”.
On to `NS(=O)(=O)NCCNc1nonc1C(=Nc1ccc(F)c(Br)c1)NO`, for which the Potency entry is “inactive”.
Consider `N#Cc1ccc2[nH]c(O)c(-c3ccc(CN4CCOCC4)cn3)c2c1`, for which the Potency entry was “inactive”.
As to `COc1cc(C)c(C(=O)O[C@H]2[C@@H](O)[C@H](n3ccc(=O)[nH]c3=O)O[C@@H]2CO)c(OC)c1`, the Potency result is “inactive”.
On the same count and under the same terms, the same measure for `C=CC1(C)CC2=CCC3C(C)(C(=O)O)CCCC3(C)C2CC1OC(C)=O` (stereo not given): “inactive”; for `COC1CC(OC2CCC3(C)C(=CCC4C3CCC3(C)C(C(C)O)CCC43O)C2)OC(C)C1OC1OC(C)C(OC2OC(COC3OC(COC4OC(CO)C(O)C(O)C4O)C(O)C(O)C3O)C(O)C(O)C2O)C(OC)C1O` (stereo not given): “inactive”; for `CC1=CC(=O)C2C(C)(C)CC(O)CC2(C)C1CO` (stereo not given): “inactive”.
Consider `C=C1C2=CC(O)C(C)C1(C)CC/C(C)=C/CCC1(C)OC1C2=O` (stereo not given), for which the Potency entry is “inactive”.
With `COCCN(C)Cc1ccc2nc3sc(C(=O)N(C)C4CCCCC4)cn3c2c1`, the Potency result is “inactive”.
On to `Cc1cc(N2CCCCC2)nc2ccccc12`, for which the Potency result is “inactive”.
On the same count and under the same terms, with `COc1ccc(/C=C/C(=O)O[C@@H]2[C@@H](OC(C)=O)[C@@H](OC(C)=O)[C@H](O[C@H]3[C@@H]4C=CO[C@@H](O[C@@H]5O[C@H](CO)[C@@H](O)[C@H](O)[C@H]5O)[C@@H]4[C@@]4(CO)O[C@@H]34)O[C@H]2C)cc1O` the entry was “inactive”; with `COc1ccccc1[C@@H]1C2=C(CC(C)(C)CC2=O)Nc2n[nH]c(C(F)(F)F)c21`, “inactive”.
Take `COCC(=O)N1CCc2cc(-c3csc(NC(=O)c4cc(OC)cc(OC)c4)n3)ccc21`: the Potency entry is “inactive”.
The same measure, in the same setting: with `C[C@@H]1CC[C@]2(C(=O)O)CC[C@]3(C)C(=CCC4[C@]5(C)C(CC[C@]43C)C(C)(C)[C@@H](O)[C@H](O)[C@@H]5O)C2[C@]1(C)O` (stereo not given in full) the entry was “inactive”.
On to `CC1=C2C(=O)O[C@@H](c3ccoc3)[C@]2(C)CCC1`, for which the Potency entry was “inactive”.
Still for that read-out and setting: the same measure for `CC(C)(OC1OC(CO)C(O)C(O)C1O)C1CCC(O)(CO)C2CC(O)C(C)(O)C2C1` (stereo not given): “inactive”; for `COc1cc(C2Oc3c(O)cc(CCCO)cc3C2CO)ccc1O[C@H]1O[C@H](C)[C@@H](O)[C@H](O)[C@@H]1O` (stereo not given in full): “inactive”; for `CC1(CCC(=O)O)C(=O)C=CC23CC4CC(OC4(C)C2O)C13` (stereo not given): “inactive”.
Take `COc1c2c(c(C)c3c1C(=O)OC3)OC1(C)CC(O)C3(O)C(C)(C)OC(=O)CCC3(C)C1C2` (stereo not given): the Potency result was “inactive”.
For `OC[C@H]1O[C@@H](Oc2cc(O)cc(/C=C/c3ccc(O)cc3)c2)[C@H](O)[C@@H](O)[C@@H]1O`, the Potency result is “inactive”.
Consider `CC1CCC2C(C)(C)C(O)CCC2(C)C12Cc1c(O)cc3c(c1O2)C(N)=NC3` (stereo not given), for which the Potency entry was “inactive”.
Take `COC12CC3C(C(C)C1=CC(=O)O2)C(O)C(OC(C)=O)C1C(C)(C)C(OC(C)=O)CCC31C` (stereo not given): the Potency result was “inactive”.
`CC1(C)C[C@H]2C3=CCC4[C@@]5(C)CC[C@H](O[C@H]6O[C@H](C(=O)O)[C@@H](O)[C@H](O)[C@H]6O[C@H]6O[C@H](CO)[C@@H](O)[C@H](O)[C@H]6O[C@@H]6O[C@H](CO)[C@@H](O)[C@H](O)[C@H]6O)[C@](C)(CO)C5CC[C@@]4(C)[C@]3(C)CC[C@@]2(C)[C@H](O[C@@H]2OC[C@H](O)[C@H](OC3O[C@H](CO)[C@@H](O)[C@H](O)[C@H]3O)[C@H]2O)[C@@H]1O` (stereo not given in full): the activity change, negative = inhibition was -4.25% [at 10.7 µM].
Regarding `CCn1cc(C2=NOC(C(=O)Nc3c(C)n(C)n(-c4ccccc4)c3=O)C2)c(C)n1` (stereo not given), the Potency result is “inactive”.
Consider `CC(=O)N[C@H]1[C@H](O[C@H]2CC[C@@]3(C)C(CC[C@]4(C)C3CC=C3C5CC(C)(C)CC[C@]5(C(=O)O)[C@H](O[C@@H]5O[C@H](CO)[C@@H](O)[C@H](O)[C@H]5O)C[C@]34C)C2(C)C)O[C@H](CO[C@@H]2OC[C@H](O)[C@H](O)[C@H]2O[C@@H]2OC[C@@H](O)[C@H](O)[C@H]2O)[C@@H](O)[C@@H]1O` (stereo not given in full), for which the Potency result is “inactive”.
As to `CCC[C@@H]1C[C@@H](C(=O)N[C@H](C(C)Cl)[C@H]2O[C@H](SC)[C@H](O)[C@@H](O)[C@H]2O)N(C)C1` (stereo not given in full), the Potency entry was “inactive”.
As for `CC1(C(=O)O)CCCC2(C)C1CCC13CC(CCC21)C1(CO)OC31` (stereo not given), the Potency result was “inactive”.
As to `COc1cc(/C=C/C(=O)OC(C)(C)C(OC2OC(CO)C(O)C(O)C2O)C(=O)OCc2ccc(OC3OC(CO)C(O)C(O)C3O)cc2)ccc1O` (stereo not given), the Potency entry is “inactive”.
